# Records with an inconclusive call do not appear. Activity calls are given as the source filed them. The calls were made as follows, unless noted: active = hit-call score of the fitted dose curve at least 0.9, where 1 is the maximum; inactive = score below 0.9.
# Tests used:
# [1] = read-out: Interleukin-1 alpha (IL1a), IL1A (gene 3552); test: BSK_LPS_IL1a: BioMAP Diversity Plus: LPS Assay for Interleukin-1 alpha (IL1a) Biomarker Activity (AID 2283080); settings: primary human HUVEC with PBMC; actives raise or lower the signal
# Summary of the method: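 Primary human HUVEC and PBMC co-culture stimulated with LPS is dosed and harvested at 24 h. Both increases and decreases in ELISA-measured IL-1a are scored relative to DMSO.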
# [2] = read-out: Monocyte Chemoattractant Protein-1 (MCP1), CCL2 (gene 6347); test: BSK_LPS_MCP1: BioMAP Diversity Plus: LPS Assay for Monocyte Chemoattractant Protein-1 (MCP1) Biomarker Activity (AID 2283081); settings: primary human HUVEC with PBMC; actives raise or lower the signal
# Summary of the method: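 Values derive from bidirectional fitting against DMSO of ELISA-measured MCP-1 in a human primary endothelial and mononuclear cell co-culture, 24 h after chemical addition under LPS activation.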
# [3] = BSK_LPS_PGE2: BioMAP Diversity Plus: LPS Assay for Prostaglandin E2 (PGE2) Biomarker Activity (AID 2283082); settings: primary human HUVEC with PBMC; actives raise or lower the signal;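 as to AC50: secreted prostaglandin E2 measured by ELISA in LPS-stimulated co-culture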
# Summary of the method: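 HUVEC plus PBMC co-culture stimulated with LPS; secreted PGE2 quantified by ELISA 24 h after chemical dosing. Activity fitted bidirectionally against DMSO as negative control and baseline; parallel SRB total-protein staining served as cytotoxicity check.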
# [4] = read-out: Macrophage colony-stimulating factor (MCSF), CSF1 (gene 1435); test: BSK_LPS_MCSF: BioMAP Diversity Plus: LPS Assay for Macrophage colony-stimulating factor (MCSF) Biomarker Activity (AID 2283083); settings: primary human HUVEC with PBMC; actives raise or lower the signal
# Summary of the method: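 Bidirectional fit versus DMSO of ELISA-measured M-CSF in co-cultured human umbilical vein endothelial cells and PBMC, sampled 24 h after dosing.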
# [5] = read-out: Tissue Factor, F3 (gene 2152); test: BSK_LPS_TissueFactor: BioMAP Diversity Plus: LPS Assay for Tissue Factor Biomarker Activity (AID 2283084); settings: primary human HUVEC with PBMC; actives raise or lower the signal
# Summary of the method: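 Read-out: CD142 ELISA, 24 h. System: LPS-driven human endothelial/PBMC co-culture. Analysis: up- or down-signal fitted against DMSO.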
# [6] = read-out: Tumor necrosis factor (Homo sapiens) (UniProt P01375); test: BSK_LPS_TNFa: BioMAP Diversity Plus: LPS Assay for Tumour Necrosis Factor alpha (TNFa) Biomarker Activity (AID 2283085); settings: primary human HUVEC with PBMC; actives raise or lower the signal
# Summary of the method: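 Human umbilical vein endothelial cells co-cultured with PBMC were exposed to test chemical and TNFa measured by ELISA 24 h after dosing. Bidirectional curve fitting was done relative to DMSO as negative control and baseline.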
# [7] = read-out: Vascular cell adhesion molecule 1 (VCAM1), VCAM1 (gene 7412); test: BSK_LPS_VCAM1: BioMAP Diversity Plus: LPS Assay for Vascular cell adhesion molecule 1 (VCAM1) Biomarker Activity (AID 2283086); settings: primary human HUVEC with PBMC; actives raise or lower the signal
# Summary of the method: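 Human umbilical vein endothelial cells co-cultured with peripheral blood mononuclear cells under LPS stimulation were exposed to test chemical for 24 h. VCAM-1 levels were then measured by ELISA, with bidirectional curve fitting relative to DMSO as negative control and baseline.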
# CD38, CD38 (gene 952) = test: BSK_SAg_CD38: BioMAP Diversity Plus: SAg Assay for CD38 Biomarker Activity (AID 2283087); settings: primary human HUVEC with PBMC; actives raise or lower the signal
# Summary of the method: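 Fluorescence ELISA of cell-surface CD38 served as the read-out, with either increase or decrease fitted against DMSO controls. Cells were a human umbilical vein endothelium plus PBMC co-culture under SEB/TSST-1 stimulation, measured 24 h after dosing.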
# CD40, CD40 (gene 958) = test: BSK_SAg_CD40: BioMAP Diversity Plus: SAg Assay for CD40 Biomarker Activity (AID 2283088); settings: primary human HUVEC with PBMC; actives raise or lower the signal
# Summary of the method: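 Endpoint derived by fitting increases or decreases versus DMSO controls. CD40 is detected by fluorescence ELISA in a human vascular co-culture of endothelium and PBMC at 24 h.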
# CD69, CD69 (gene 969) = test: BSK_SAg_CD69: BioMAP Diversity Plus: SAg Assay for CD69 Biomarker Activity (AID 2283089); settings: primary human HUVEC with PBMC; actives raise or lower the signal
# Summary of the method: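 Endothelial/PBMC co-culture; chemical added; 24 h incubation; CD69 ELISA with fluorescence detection; bidirectional fit vs DMSO.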
# [8] = read-out: Monocyte Chemoattractant Protein-1 (MCP1), CCL2 (gene 6347); test: BSK_SAg_MCP1: BioMAP Diversity Plus: SAg Assay for Monocyte Chemoattractant Protein-1 (MCP1) Biomarker Activity (AID 2283090); settings: primary human HUVEC with PBMC; actives raise or lower the signal
# Summary of the method: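 MCP-1 levels in the endothelial–PBMC SAg co-culture were quantified by ELISA at 24 h post-dosing; both increases and decreases versus DMSO scored. Cytotoxicity monitored by SRB total protein in parallel cultures.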
# [9] = read-out: E-selectin (Homo sapiens) (UniProt P16581); test: BSK_SAg_Eselectin: BioMAP Diversity Plus: SAg Assay for Eselectin Biomarker Activity (AID 2283091); settings: primary human HUVEC with PBMC; actives raise or lower the signal
# Summary of the method: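 Endpoint values derive from bidirectional fitting relative to DMSO, using ELISA-measured E-selectin in a human vascular co-culture (umbilical vein endothelium plus PBMC) sampled 24 h after dosing.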
# [10] = read-out: Monokine induced gamma interferon (MIG), CXCL9 (gene 4283); test: BSK_SAg_MIG: BioMAP Diversity Plus: SAg Assay for Monokine induced gamma interferon (MIG) Biomarker Activity (AID 2283092); settings: primary human HUVEC with PBMC; actives raise or lower the signal
# Summary of the method: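 Measures CXCL9 protein by ELISA in a human vascular primary-cell co-culture (umbilical vein endothelium with PBMC) 24 h after chemical addition. Activity is scored up or down from the DMSO control.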
# [11] = read-out: Interleukin-8 (IL8), CXCL8 (gene 3576); test: BSK_SAg_IL8: BioMAP Diversity Plus: SAg Assay for Interleukin-8 (IL8) Biomarker Activity (AID 2283094); settings: primary human HUVEC with PBMC; actives raise or lower the signal
# Summary of the method: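 Human umbilical vein endothelial cells co-cultured with peripheral blood mononuclear cells; IL-8 measured by ELISA 24 h after chemical dosing. Bidirectional concentration-response fitting used DMSO as negative control and activity baseline.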
# [12] = BSK_SAg_Proliferation: Cell Proliferation Assessment in the BioMAP Diversity Plus: SAg Assay (AID 2283095); settings: primary human HUVEC with PBMC;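 also: relative cell number as total protein by SRB absorbance in sub-confluent culture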
# Summary of the method: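 Human umbilical vein endothelial cells co-cultured with peripheral blood mononuclear cells; total protein measured by sulforhodamine B staining (0.1% SRB after 10% TCA fixation), absorbance at 560 nm, at 96 h. Bidirectional fit against DMSO baseline.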
# [13] = BSK_SAg_SRB: Viability Assessment in the BioMAP Diversity Plus: SAg Assay (AID 2283096); settings: primary human HUVEC with PBMC;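 also: cells read one day after compound addition; hits may be either gain or loss of signal compared with DMSO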
# Summary of the method: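 Total protein by sulforhodamine B staining, 24 h after dosing, in HUVEC–PBMC co-culture; DMSO-referenced bidirectional fitting.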
# [14] = BSK_SAg_PBMCCytotoxicity: PBMC Cytotoxicity Assessment in the BioMAP Diversity Plus: SAg Assay (AID 2283093); settings: primary human HUVEC with PBMC;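 also: PBMC viability measured as Alamar Blue reduction fluorescence at 546/580 nm; fitted both ways against DMSO so a hit may be loss or gain of signal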;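 as to AC50: PBMC superantigen activated with SEB plus TSST-1 one hour after compound addition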
# Summary of the method: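 Compound added to 75,000 PBMC/well for 1 h; SEB and TSST-1 then added at 20 ng/mL final each; 90 h incubation; Alamar Blue 6 h; read 546/580 nm ex/em. Activity fitted bidirectionally relative to DMSO baseline.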
# [15] = biological target: human CYP19A1, CYP19A1 (gene 1588) (UniProt P11511); test: NVS_ADME_hCYP19A1: NovaScreen (NVS) CYP450-related Enzyme Activity (ADME) Assay for human CYP19A1 (AID 2283098; active = hit-call score of the fitted dose curve at least 0.9, where 1 is the maximum)
# Summary of the method: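 Biochem, cell-free; recombinant enzyme + specific substrate; fluorescence intensity at 0.5 h post-dose; 10 uM duplicate primary, conc. series for actives; acetonitrile = negative control/baseline; positive and negative controls on every plate.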
# [16] = biological target: human CYP1A1, CYP1A1 (gene 1543) (UniProt P04798); test: NVS_ADME_hCYP1A1: NovaScreen (NVS) CYP450-related Enzyme Activity (ADME) Assay for human CYP1A1 (AID 2283100; active = hit-call score of the fitted dose curve at least 0.9, where 1 is the maximum)
# Summary of the method: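 Inhibition of recombinant CYP1A1 turnover was assessed fluorometrically in a biochemical format 1 h after compound exposure. Testing began at 10 uM in duplicate and progressed to concentration series reaching 20 uM, with on-plate positive and negative controls.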
# E-selectin (Homo sapiens), sequence (P16581 whole entry, looked up): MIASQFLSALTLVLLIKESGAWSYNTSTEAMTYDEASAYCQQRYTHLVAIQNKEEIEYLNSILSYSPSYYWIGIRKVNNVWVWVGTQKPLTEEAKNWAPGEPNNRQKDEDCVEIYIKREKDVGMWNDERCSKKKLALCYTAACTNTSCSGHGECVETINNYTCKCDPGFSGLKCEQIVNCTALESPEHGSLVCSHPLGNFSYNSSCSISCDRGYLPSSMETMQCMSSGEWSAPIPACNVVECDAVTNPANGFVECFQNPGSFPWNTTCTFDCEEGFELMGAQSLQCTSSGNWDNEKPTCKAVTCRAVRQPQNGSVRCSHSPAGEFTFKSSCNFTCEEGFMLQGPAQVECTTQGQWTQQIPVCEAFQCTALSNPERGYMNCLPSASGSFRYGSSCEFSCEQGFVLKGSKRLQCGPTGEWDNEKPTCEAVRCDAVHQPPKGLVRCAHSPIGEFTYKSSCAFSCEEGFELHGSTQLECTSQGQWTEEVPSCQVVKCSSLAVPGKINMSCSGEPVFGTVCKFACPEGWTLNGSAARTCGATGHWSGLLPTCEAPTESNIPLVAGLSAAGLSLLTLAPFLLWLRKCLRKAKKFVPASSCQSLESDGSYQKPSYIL
# Tumor necrosis factor (Homo sapiens), sequence (P01375 whole entry, looked up): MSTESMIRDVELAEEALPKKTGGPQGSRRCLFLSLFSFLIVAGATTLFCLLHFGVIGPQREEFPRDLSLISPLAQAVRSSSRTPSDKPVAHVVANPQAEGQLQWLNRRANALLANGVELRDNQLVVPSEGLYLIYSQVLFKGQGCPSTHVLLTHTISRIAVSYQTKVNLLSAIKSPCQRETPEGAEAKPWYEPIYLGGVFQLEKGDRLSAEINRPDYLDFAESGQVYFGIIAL
# human CYP19A1, CYP19A1 (gene 1588), sequence (P11511 whole entry, looked up): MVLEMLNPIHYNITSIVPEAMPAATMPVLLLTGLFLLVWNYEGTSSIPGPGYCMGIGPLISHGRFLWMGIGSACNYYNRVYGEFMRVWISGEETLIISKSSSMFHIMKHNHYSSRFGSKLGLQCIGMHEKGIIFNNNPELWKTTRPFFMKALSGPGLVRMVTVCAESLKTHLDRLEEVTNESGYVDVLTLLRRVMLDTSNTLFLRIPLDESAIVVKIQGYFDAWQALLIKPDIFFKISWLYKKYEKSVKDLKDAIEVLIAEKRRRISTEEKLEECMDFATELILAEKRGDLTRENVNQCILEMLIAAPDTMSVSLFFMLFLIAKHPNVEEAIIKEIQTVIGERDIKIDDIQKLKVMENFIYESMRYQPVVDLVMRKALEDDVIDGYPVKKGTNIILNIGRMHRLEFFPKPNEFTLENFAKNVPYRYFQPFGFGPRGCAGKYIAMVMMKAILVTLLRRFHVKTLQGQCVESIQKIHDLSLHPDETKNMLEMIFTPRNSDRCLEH
# human CYP1A1, CYP1A1 (gene 1543), sequence (P04798 whole entry, looked up): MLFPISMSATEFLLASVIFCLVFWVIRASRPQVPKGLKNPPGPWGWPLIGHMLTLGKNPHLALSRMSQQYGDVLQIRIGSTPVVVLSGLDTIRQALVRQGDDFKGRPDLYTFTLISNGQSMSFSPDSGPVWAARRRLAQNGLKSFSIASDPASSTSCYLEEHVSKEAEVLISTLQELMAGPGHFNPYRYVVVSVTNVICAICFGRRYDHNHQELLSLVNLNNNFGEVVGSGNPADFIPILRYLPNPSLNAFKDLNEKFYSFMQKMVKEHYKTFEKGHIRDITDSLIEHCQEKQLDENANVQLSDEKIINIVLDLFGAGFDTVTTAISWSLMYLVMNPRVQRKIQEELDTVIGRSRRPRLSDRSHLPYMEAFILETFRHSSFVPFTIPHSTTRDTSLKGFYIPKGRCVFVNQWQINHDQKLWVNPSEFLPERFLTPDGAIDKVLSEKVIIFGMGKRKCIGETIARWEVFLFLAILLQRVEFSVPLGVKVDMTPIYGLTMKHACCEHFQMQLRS
compound,measurement,setting,value
CC(CO)OC(C)CO (stereo not given) (tested in a mixture with another compound),outcome,[1],inactive
same,outcome,[2],inactive
same,outcome,[3],inactive
same,outcome,[4],inactive
same,outcome,[5],inactive
same,outcome,[6],inactive
same,outcome,[7],inactive
same,outcome,"CD38, CD38 (gene 952)",inactive
same,outcome,"CD40, CD40 (gene 958)",inactive
same,outcome,"CD69, CD69 (gene 969)",inactive
same,outcome,[8],inactive
same,outcome,[9],inactive
same,outcome,[10],inactive
same,outcome,[11],inactive
same,outcome,[12],inactive
same,outcome,[13],inactive
Cc1nc(-c2ccc3c(c2)CCN(CCC2CCC(NC(=O)/C=C/c4ccc(F)cc4)CC2)CC3)no1 (stereo not given),outcome,[1],inactive
same,outcome,[2],inactive
same,AC50,[3],1.45 µM (active)
same,AC50,[4],9.3 µM (active)
same,outcome,[5],inactive
same,outcome,[6],inactive
same,AC50,[7],9.3 µM (active)
same,AC50,"CD38, CD38 (gene 952)",9.3 µM (active)
same,AC50,"CD40, CD40 (gene 958)",6.43 µM (active)
same,outcome,"CD69, CD69 (gene 969)",inactive
same,outcome,[8],inactive
same,outcome,[9],inactive
same,outcome,[10],inactive
same,outcome,[14],inactive
same,outcome,[11],inactive
same,outcome,[12],inactive
same,outcome,[13],inactive
same,outcome,[15],inactive
CCNc1cccc(C)c1,outcome,[1],inactive
same,outcome,[2],inactive
same,outcome,[3],inactive
same,outcome,[4],inactive
same,outcome,[5],inactive
same,outcome,[6],inactive
same,outcome,[7],inactive
same,outcome,"CD38, CD38 (gene 952)",inactive
same,outcome,"CD40, CD40 (gene 958)",inactive
same,outcome,"CD69, CD69 (gene 969)",inactive
same,outcome,[8],inactive
same,outcome,[9],inactive
same,outcome,[10],inactive
same,outcome,[11],inactive
same,outcome,[12],inactive
same,outcome,[13],inactive
OC[C@@H](O)[C@@H](O)[C@H](O)[C@H](O)CO,outcome,[1],inactive
same,outcome,[2],inactive
same,outcome,[3],inactive
same,outcome,[4],inactive
same,outcome,[5],inactive
same,outcome,[6],inactive
same,outcome,[7],inactive
same,outcome,"CD38, CD38 (gene 952)",inactive
same,outcome,"CD40, CD40 (gene 958)",inactive
same,outcome,"CD69, CD69 (gene 969)",inactive
same,outcome,[8],inactive
same,outcome,[9],inactive
same,outcome,[10],inactive
same,outcome,[14],inactive
same,outcome,[11],inactive
same,outcome,[12],inactive
CCCc1cc(=O)[nH]c(=S)[nH]1,outcome,[1],inactive
same,outcome,[2],inactive
same,outcome,[3],inactive
same,outcome,[4],inactive
same,outcome,[5],inactive
same,outcome,[6],inactive
same,outcome,[7],inactive
same,outcome,"CD38, CD38 (gene 952)",inactive
same,outcome,"CD40, CD40 (gene 958)",inactive
same,outcome,"CD69, CD69 (gene 969)",inactive
same,outcome,[8],inactive
same,outcome,[9],inactive
same,outcome,[10],inactive
same,outcome,[14],inactive
same,outcome,[11],inactive
same,outcome,[12],inactive
same,outcome,[13],inactive
CCOc1ccc2c(c1)C(C)=CC(C)(C)N2,outcome,[1],inactive
same,outcome,[2],inactive
same,AC50,[3],4.6 µM (active)
same,outcome,[4],inactive
same,outcome,[5],inactive
same,AC50,[6],3.97 µM (active)
same,outcome,[7],inactive
same,outcome,"CD38, CD38 (gene 952)",inactive
same,outcome,"CD40, CD40 (gene 958)",inactive
same,outcome,"CD69, CD69 (gene 969)",inactive
same,outcome,[8],inactive
same,outcome,[9],inactive
same,outcome,[10],inactive
same,AC50,[14],10.1 µM (active)
same,outcome,[11],inactive
same,AC50,[12],24.8 µM (active)
same,outcome,[13],inactive
same,outcome,[16],inactive
CC(=O)OC/C=C(\C)CCC=C(C)C,outcome,[1],inactive
same,outcome,[2],inactive
same,outcome,[3],inactive
same,outcome,[4],inactive
same,outcome,[5],inactive
same,outcome,[6],inactive
same,outcome,[7],inactive
same,outcome,"CD38, CD38 (gene 952)",inactive
same,outcome,"CD40, CD40 (gene 958)",inactive
same,outcome,"CD69, CD69 (gene 969)",inactive
same,outcome,[8],inactive
same,outcome,[9],inactive
same,outcome,[10],inactive
same,outcome,[14],inactive
same,outcome,[11],inactive
same,outcome,[12],inactive
same,outcome,[13],inactive
CNC(=O)[C@H]1O[C@@H](n2cnc3c(NCc4cc(Cl)ccc4OCc4cc(C)no4)ncnc32)[C@H](O)[C@@H]1N,outcome,[1],inactive
same,outcome,[2],inactive
same,outcome,[3],inactive
same,outcome,[4],inactive
same,outcome,[5],inactive
same,outcome,[6],inactive
same,outcome,[7],inactive
same,outcome,"CD38, CD38 (gene 952)",inactive
same,outcome,"CD40, CD40 (gene 958)",inactive
same,outcome,"CD69, CD69 (gene 969)",inactive
same,outcome,[8],inactive
same,outcome,[9],inactive
same,outcome,[10],inactive
same,outcome,[14],inactive
same,outcome,[11],inactive
same,outcome,[12],inactive
same,outcome,[13],inactive

# Source: PubChem BioAssay (EPA / NIEHS)
